Assay outcomes from PubChem.
The full list was thinned out, with hits kept by preference.
CapD inh = inhibitors of Bacillus anthracis CapD enzyme; purified CapD enzyme, fluorescence intensity read-out; active compounds read low; z-score (no concentration beside the values); actives 0.23% (n = 140,000); in the data active = z-score mostly below about -2.9, no sharp cut-off; inactive = mostly above about -1.9
Numbers without * were called inactive.

SMILES | CapD inh
O=C(CSc1nnc(-c2ccccc2)c(-c2ccccc2)n1)Nc1ccc(F)cc1 | -0.73
Cc1ccc(/C=C2/SC(=S)N(CCC(=O)N3CCOCC3)C2=O)cc1 | -2.6*
COc1ccc(N/C(C)=C/C(=O)c2ccccc2)cc1 | -1.1
CCOC(=O)c1c(C)cc(C)[nH]c1=S | -4.8*
O=C(Nc1nccs1)c1cc2ccccc2oc1=Nc1ccc(Cl)cc1 | 0.17
O=C(NCc1cccnc1)c1ccc(CSCc2cccc(F)c2)o1 | -0.43
O=C(O)c1ccc([N+](=O)[O-])c2c1NC(c1ccc([N+](=O)[O-])cc1)C1CC=CC21 (stereo not drawn) | -0.53
CCN(CC)C(=O)CN1C(=O)C2(Nc3ccccc3C(=O)N2c2ccccc2)c2cc(Br)ccc21 (stereo not drawn) | -0.36
O=C(O)CSCC(=O)Nc1ccc(-c2nc3ccccc3s2)cc1 | 82
CC(=O)Oc1ccc(C2Nc3ccc(C)cc3C3C=CCC32)c(OC(C)=O)c1 (stereo not drawn) | 0.035
CCCS(=O)(=O)c1c(S(=O)(=O)CCC)c2cc(-c3ccncc3)ccn2c1C(=O)c1ccccc1 | 0.22
C=CCn1c(O)c(C=Nc2ccccc2)sc1=S | -2.7
O=C(NN1S(=O)(=O)c2ccccc2S1(=O)=O)c1nsnc1NCCCl | -6.3*
COc1ccc(-c2[nH]nc3c2C(c2ccc(OC(=O)N4CCOCC4)cc2)C(C#N)=C(N)O3)cc1OC (stereo not drawn) | 0.28
CC(=O)Nc1cccc(F)c1C(=O)O | -0.13
COc1ccccc1N1CCN(CC(O)COc2c(F)cc(Br)cc2F)CC1 (stereo not drawn) | 0.075
COc1cccc(C(=O)c2sc(NC(C)C)nc2N)c1 | -4.3*
O=C(/C=C/c1ccccc1)N1C(=O)OCC1c1ccccc1 (stereo not drawn) | 0.1
CN1CCN(Cc2ccc(O)c3ncccc23)CC1 | -4.8*
CSC(=CC(=O)c1ccccc1F)SC | -4.1*
S=C(NC1CCCCC1)C12CCC3CC(CC(C3)C1)C2 | 0.3
Cc1ccc(Sc2ccc(C(=O)O)cc2NC=O)cc1 | 0.1
COc1ccc(-c2c(-c3ccc(OC)cc3)n(Cc3ccc(F)cc3)c3nc[nH]c(=O)c23)cc1 | -1.7
CC(C)(C)c1ccc(C(=O)N2NC(=Nc3ccccc3)SC2(C)C)cc1 | -0.56
O=C1S/C(=C/c2ccccc2Cl)C(=O)N1c1ccccc1 | -0.54
SMILES | CapD inh
CC(=O)n1c(=O)c2ccccc2c(=O)n1-c1ccccc1 | -4.7*
COc1ccccc1NC(=O)c1sc2ncn(Cc3cccc(F)c3)c(=O)c2c1C | 4.2
CCCc1cc2c(=O)c(-c3ccc4c(c3)OCCO4)c(C(F)(F)F)oc2c(C=[N+](C)C)c1O | -1.5
O=C(Nc1nnc(CCN2CCOCC2)s1)c1ccc(Cl)cc1 | -0.33
NC(=O)CSc1sc(=S)sc1SCC(N)=O | -1.1
O=C(O)c1cc(=O)c2cc(Br)ccc2o1 | 0.56
CSC(=CC(=O)c1cccc2ccccc12)SC | -1
N#CC1(C#N)[C@H](C(N)=O)[C@H]1c1ccccc1 | 0.41
Cc1cc(=O)oc(C)c1C(=O)NCc1c(F)cc(F)cc1F | -5.9*
O=C(N/N=C/c1ccccc1C(=O)O)c1ccc([N+](=O)[O-])o1 | -2
O=C(CC12CC3CC(CC(C3)C1)C2)N1CCc2c([nH]c3ccccc23)C1C(F)(F)F (stereo not drawn) | 0.9
Cc1ccc(C)n1-c1ccc(CC(=O)O)cc1 | -3.2
CCN1C(=O)c2ccc(C(=O)Nc3ccc(C(=O)O)cc3)cc2C1=O | -0.21
Cc1c(Cl)cccc1NC(=S)N(CCCN1CCCC(C)C1)Cc1ccco1 (stereo not drawn) | 0.56
CC(C)(C)C(=O)OCc1nc(-c2ccc3c(c2)OCCCO3)cs1 | 0.46
O=C(Nc1ccccc1N1CCCCC1)C1CCCCC1 | -0.64
COc1ccc(/C=C2/SC(=S)N(CCC(=O)N3CCN(C4=NC(=O)/C(=C\c5ccc(C)cc5)S4)CC3)C2=O)cc1 | -0.38
O=C(O)c1ccc(C(=O)O)c2c(-c3ccc4c(=O)n5c6ccccc6nc5c5ccc(C(=O)O)c3c45)ccc(C(=O)O)c12 | -8.4*
COCC(=O)Nc1ccc(-c2cn3cccnc3n2)cc1 | -0.005
O=C(O)CN1C(=O)/C(=C\c2cc([N+](=O)[O-])cc(Br)c2O)SC1=S | -7.9*
O=C(c1ccc(Cl)cc1)N1CCCc2ccccc21 | -0.33
O=C1NC(=S)NC(=O)C1=C/C=C/c1ccccc1 | 0.025
CCc1[nH]c(=S)[nH]c(=O)c1C#N | -6.5*
COC(=O)Oc1cc2oc(=O)sc2cc1Cl | -0.7
Fc1cc2nsnc2cc1Cl | 0.05
COC(=O)c1ccc(OCc2c(C)noc2C)cc1 | 0.11
COC(=O)c1ccn(-c2nc(-c3ccco3)cc(C(F)(F)F)n2)n1 | 75
Cc1c(Cl)cccc1NC(=O)c1cccs1 | 0.48
CC(=O)Oc1ccc(N(C(C)=O)S(=O)(=O)c2cccs2)cc1 | -2.7
